For 34 compounds, inhibition results are on record in PubChem BioAssay AID2766 (Sanford-Burnham Center for Chemical Genomics, 2010).

In the assay the target is Apelin receptor (Homo sapiens) (UniProt P35414). Nature of the assay: APJ antagonists blocking beta-arrestin recruitment, confirmation, cell-based, luminescence, single concentration, uHTS hits (AID 2766). The settings on record: antagonist mode, at 20 µM, stronger effect = higher value. For orientation: Recruitment of arrestin is a read-out of receptor activation apart from second messengers.
Chain of Apelin receptor (Homo sapiens) (P35414 whole entry, looked up): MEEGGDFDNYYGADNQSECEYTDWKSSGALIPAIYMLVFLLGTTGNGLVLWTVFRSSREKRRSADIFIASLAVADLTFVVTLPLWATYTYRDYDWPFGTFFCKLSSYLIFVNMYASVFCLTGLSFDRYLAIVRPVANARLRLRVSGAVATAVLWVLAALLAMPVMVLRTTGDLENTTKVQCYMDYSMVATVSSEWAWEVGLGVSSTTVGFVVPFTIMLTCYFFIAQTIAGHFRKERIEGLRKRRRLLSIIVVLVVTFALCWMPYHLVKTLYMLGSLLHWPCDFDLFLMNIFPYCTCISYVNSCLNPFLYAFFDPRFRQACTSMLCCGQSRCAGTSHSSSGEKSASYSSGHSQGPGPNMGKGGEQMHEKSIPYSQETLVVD

The list shows a part of the results. Values without a mark were called inactive. Active and inactive are the calls of the source. Cut-off read from the data, not from the text of the source: active = inhibition above about 50%; inactive = the rest.

Turning to `CCc1ccc2c(c1)C1(NN=C(c3ccccc3)S1)C(=O)N2` (centres undefined), the inhibition (commonly the change of the read-out against control, counted positive when it falls) is 42.9%. With `O=c1ccc2c(-c3ccccc3S(=O)(=O)O)c3ccc(O)c(O)c3oc-2c1O`, the inhibition was 69.9% (active). With `Cc1csc(NC(=S)Nc2cccc(Cl)c2)n1` the figure was 55.8% (active); with `COc1ccc(NC(=O)/C(Cl)=C(/Cl)S(=O)Cc2ccc(C)cc2)cn1` (centres undefined), 106% (active); with `CSCCC(NC(=O)COc1ccccc1)C(=O)OCC(=O)c1cc2ccccc2o1` (centres undefined), 87.8% (active). As to `Cc1cc(/C=N/Nc2ccc([N+](=O)[O-])cn2)c(C)n1-c1cccc(C(=O)O)c1`, the inhibition is 75.3% (active). With `COc1ccc(CS(=O)/C(Cl)=C(/Cl)C(=O)Nc2ccc(OC)nc2)cc1` (centres undefined) the figure was 100% (active); with `CC1CC2=C(CC1/C=N/NC(N)=S)C(C)(C)CCC2` (centres undefined), 103% (active). For the compound `CC(=O)C1=C(O)C(=O)N(c2ccc(S(N)(=O)=O)cc2)C1c1ccccc1F` (centres undefined), the inhibition is 43.9%. To `O=C(CCl)NNc1cccc(Cl)n1` belongs 145% (active); to `CN(C)S(=O)(=O)c1cccc(NC(=S)N/N=C/C(=O)c2ccccc2)c1`, 52.4% (active); to `Cc1cccc2cc3c(N)c(C(=O)N4CCCc5ccccc54)sc3nc12`, 47.9%.

For `CC(=O)Nc1ccc(NC(=O)c2sc3nc4c(c(-c5ccc(C)cc5)c3c2N)CCC4)cc1`, the inhibition is 5.53%. `O=[N+]([O-])c1ccccc1S(=O)(=O)Nc1cccc2cccnc12`: the inhibition was 4.57%.

Consider `COc1cc(NS(=O)(=O)c2ccc3ccccc3c2)c2ncccc2c1`, for which the inhibition is -7.35%. In the case of `CCOC(=O)c1cnc(Nc2nc3ccccc3o2)nc1CSC(=S)N1CCCCC1`, the inhibition is -22.6%. Turning to `O=C(CSc1cccc2cccnc12)N/N=C/c1cccnc1`, the inhibition is 43.5%. In the case of `COc1cc(/C=C2/SC(=S)N(Cc3ccccc3)C2=O)cc(OC)c1O`, the inhibition was 94.7% (active). For the compound `O=C(CCc1nc2ccccc2c(=O)[nH]1)OCC(=O)c1cccc(Cl)c1`, the inhibition is 37.2%. On to `O=[N+]([O-])c1c(NCCO)cc(Sc2nc3ccccc3s2)c2nonc12`, for which the inhibition is 105% (active). With `O=[N+]([O-])c1cc(Cl)cc(/C=N/NC(=S)Nc2cc(S(=O)(=O)N3CCOCC3)ccc2Cl)c1O` the figure was 62.4% (active). Turning to `CC(CN1CCOCC1)OC(=O)c1ccc(C(C)(C)C)cc1` (centres undefined), the inhibition was 26.5%. To `CC(=O)/C(=N\Nc1ccc(Cl)cc1Cl)Sc1cccc2cccnc12` belongs 78% (active); to `Oc1ccc(N=Nc2nccs2)c(O)c1`, 79.8% (active). In the case of `O=C1Nc2ccc(Br)cc2/C1=N/N=C/C1=C(N2CCOCC2)C(=C\c2ccccc2)/CC1`, the inhibition is 75.1% (active). Take `COc1cccc2sc(Nc3nc(C)c(C(C)=O)s3)nc12`: the inhibition is 94% (active). As for `CN1/C(=c2/s/c(=C3/C(=O)N(c4ccccc4)NC3=Nc3ccccc3)n(C)c2=O)C(C)(C)c2ccccc21`, the inhibition is 55.3% (active). Take `O=C1Nc2ccc([N+](=O)[O-])cc2C1=Nc1cccc(CO)c1`: the inhibition is 72.5% (active). For the compound `COC(=O)c1ccc(NCC(=O)c2ccccc2)cc1`, the inhibition was 63.5% (active). To `COc1cc(/C=N\NC(=O)CNC(=O)c2cccc([N+](=O)[O-])c2)ccc1O` belongs 2.71%.

With `COc1cc(/C=C(\C#N)c2nc3c(s2)CC(C)CC3)ccc1O` (centres undefined), the inhibition was 44.7%.

Take `CC(C)OC(=O)CN1C(=O)C(=O)c2ccccc21`: the inhibition is 158% (active).

As to `S=C(NNC(=S)NC1CC2CCC1C2)NC1CC2C=CC1C2` (centres undefined), the inhibition is 49.1%. On to `Cc1cccc(-n2c(O)c(C=Nc3ccccc3N)c(=O)[nH]c2=O)c1`, for which the inhibition was 8.93%.
